Laboratory results from PubChem BioAssay (NCATS).
Results filed as inconclusive are left out. A number with no mark means an inactive call. The call rests on the fitted dose curve; in most records, active means well fitted cell-killing curve with a large enough effect; inconclusive means small, poorly fitted or top-dose-only effect, or effect the other way; inactive means flat fitted curve, though single readings scatter. *1 amine or outer side, *2 acyl side, *3 side chain or, on linkers, in order; H or OH if unused. Where a SMILES comes first, the peptide text is derived from it. [ ]: non-standard residue; d: D form. X13 = O=C(C(CC(O)CO)O[*:1])[*:2]; NMeV = CN[CH](C(=O)O)C(C)C; NMeA = CN[CH](C)C(=O)O; βAla = NCCC(=O)O

system: Tov112D; test: Primary qHTS to identify gynecologic anti-cancer compounds using libraries of approved drugs and bioactive compounds (AID 1345084); details: Gynecologic cancer cell panel viability, ATPlite luminescence, 48 h; series mostly up to 57.5 µM; activity change, negative = cytotoxicity: at the top concentration; further: nearly all actives have a fitted effect of over 55% in size
Procedure, shortened: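 Cytotoxicity screen measuring ATP content by luciferase luminescence. Each compound is applied at five concentrations for 48 h at 37 C with 5% CO2.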
On the % scale 0 is the no-effect control and ±100 the full control effect.

Row | SMILES | activity change, negative = cytotoxicity
1 | NC(Cc1c[nH]c2ccc(O)cc12)C(=O)O (stereo not given) | 3.67%
2 | CCN=C1N[C@@H]2[C@@H](O)[C@H](O)[C@@H](CO)O[C@@H]2S1 | 12.9%
3 | O=C(NC1CCN(CC(F)(F)F)CC1)c1ccc(-c2cccc(F)c2)nc1 | -0.534%
4 | COc1cc(/C=C/C(=O)O[C@H]2[C@@H]3C=CO[C@@H](O[C@@H]4O[C@H](CO)[C@@H](O)[C@H](O)[C@H]4O)[C@@H]3[C@@]3(CO)O[C@@H]23)ccc1O | -2.82% [at 25.3 µM]
5 | C[C@@H]1[C@H](O)[C@@H]2OC(=O)C3=C2[C@H](CCC3)[C@@]12C[C@@H](c1ccoc1)OC2=O | 11.7% [at 38.5 µM]
6 | CC1OC(OC2CCC3(C)C(CCC4(C)C3C=CC35OCC6(CCC(C)(C)CC63)CCC45C)C2(C)CO)C(OC2OC(CO)C(O)C(O)C2O)C(O)C1OC1OC(CO)C(O)C(O)C1O (stereo not given) | 11.6% [at 11.6 µM]
7 | CCC(C)C1NC(=O)C2CCCN2C(=O)C(CC(O)CO)OC(=O)CCNC(=O)C(C)N(C)C(=O)C(C(C)C)N(C)C1=O (stereo not given) (cyclo([X13]PI[NMeV][NMeA][βAla]); configuration not given here) | 0.416% [at 25.3 µM]
8 | CC(O)C(=O)/C=C/C=C/C(=O)OC1C=C2COC(=O)C2(O)C2(C)CCCC(C)(C)C12 (stereo not given) | 3.32% [at 25.3 µM]
9 | CC(C)C(O)(CO)CCO[C@@H]1O[C@H](CO[C@H]2OC[C@](O)(CO)[C@H]2O)[C@@H](O)[C@H](O)[C@H]1O (stereo not given in full) | -1.39% [at 25.3 µM]
10 | Nc1ncnc2c1ncn2[C@H]1O[C@@H](C(=O)N2CCN(CC(=O)Nc3cccc4c3CNC4=O)CC2)[C@H](O)[C@@H]1O | 9.76%
